Data reported in PubChem BioAssay (Tox21).
Inconclusive results are not listed. Entries that show only a call come without a potency. Active and inactive are the calls of the source. Calls come from the whole dose curve.

Target: Beta-2 adrenergic receptor (Homo sapiens) (UniProt P07550)
Assay: Adrenergic beta2 receptor (ADRB2) small molecule agonists, cell-based qHTS assay (AID 1963593);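 note: CHO cells stably overexpressing human ADRB2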
Method in brief: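 CHO cells stably over-expressing ADRB2 were plated overnight at 37C, then dosed with compounds plus a stimulation mix containing 100uM IBMX and 25uM Ro-20-1724 for 0.5hr at room temperature. cAMP was measured by HTRF competition, 1hr.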

Sequence of Beta-2 adrenergic receptor (Homo sapiens) (P07550 whole entry, looked up): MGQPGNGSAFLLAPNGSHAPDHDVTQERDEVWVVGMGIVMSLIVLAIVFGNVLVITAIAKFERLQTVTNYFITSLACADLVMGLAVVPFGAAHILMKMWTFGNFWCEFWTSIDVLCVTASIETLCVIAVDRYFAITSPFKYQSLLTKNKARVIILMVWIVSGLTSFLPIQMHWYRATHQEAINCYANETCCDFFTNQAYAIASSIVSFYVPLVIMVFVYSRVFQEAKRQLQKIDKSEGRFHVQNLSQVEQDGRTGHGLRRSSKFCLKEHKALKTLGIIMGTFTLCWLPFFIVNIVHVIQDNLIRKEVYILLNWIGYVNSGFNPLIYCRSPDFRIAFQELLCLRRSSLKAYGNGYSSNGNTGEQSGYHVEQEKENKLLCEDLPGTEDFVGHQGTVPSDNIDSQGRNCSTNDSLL

| Structure (SMILES) | Potency |
| --- | --- |
| Nc1ccccc1C(=O)OCCc1ccccc1 | inactive |
| CC(C)C(=O)OCC(C)(C)C(OC(=O)C(C)C)C(C)C (centres undefined) | inactive |
| O=NN1CCCC1 | inactive |
| CC(C)OC(=O)Nc1cccc(Cl)c1 | inactive |
| Nc1cc(Cl)cc(C(=O)O)c1Cl | inactive |
| CC1OC(C)OC(C)O1 (centres undefined) | inactive |
| Cc1ccc2c(c1N)C(=O)c1ccccc1C2=O | inactive |
| CCC/C=N/O | inactive |
| O=C(O)C(F)(F)C(F)(F)C(F)(F)C(F)(F)C(F)(F)C(F)(F)C(F)(F)F | inactive |
| N#CCc1ccccc1 | inactive |
| O=[N+]([O-])CCO | inactive |
| OC(O)C(Cl)(Cl)Cl | inactive |
| C=CCN=C=S | inactive |
| COP(=O)(O)OC | inactive |
| COC(C)(C)C | inactive |
| Cc1cnc[nH]1 | inactive |
| CCCCN(CCCC)N=O | inactive |
| ClCc1cccnc1 | inactive |
| O=P(Cl)(Cl)Cl | inactive |
| Cc1ccc(N)cc1 | inactive |
| CN(C)N=O | inactive |
| CC(C#N)CCC#N (centres undefined) | inactive |

| Structure (SMILES) | Potency |
| --- | --- |
| CCCCCCCCCCCCBr | inactive |
| Sc1ccccc1Cl | inactive |
| O=C(Cc1ccccc1)c1ccccc1 | inactive |
| ClCCBr | inactive |
| O=C(NC(=O)c1ccccc1Cl)Nc1ccc(OC(F)(F)F)cc1 | inactive |
| Clc1nc(Cl)nc(Nc2ccccc2Cl)n1 | inactive |
| CCCC[N+]1(C)CCCC1 | inactive |
| C1CC2OC2CC1C1CO1 (centres undefined) | inactive |
| CC1=C(C(=O)Nc2ccccc2)SCCO1 | inactive |
| CCCC[N+]1(C)CCCC1 (tested in a mixture with another compound) | inactive |
| Clc1ccc(C(Cl)(Cl)Cl)c(Cl)c1 | inactive |
| CC(C)NC(C)C | inactive |
| C[N+](C)(C)C | inactive |
| C=CC1(C)OC(=O)N(c2cc(Cl)cc(Cl)c2)C1=O (centres undefined) | inactive |
| C=CC#N | inactive |
| NCCc1ccc(O)cc1 | inactive |
| COCC(=O)N(c1c(C)cccc1C)N1CCOC1=O | inactive |
| O=C(O)CC[N+](=O)[O-] | inactive |
| CCCCCCCCCl | inactive |
| CN(C)C(=O)Nc1cccc(C(F)(F)F)c1 | inactive |
| NC(=O)OCCCc1ccccc1 | inactive |
| Cc1cccc(N=Nc2ccc(N(C)C)cc2)c1 | inactive |
